Laboratory results from PubChem BioAssay AID504332 (National Center for Advancing Translational Sciences (NCATS), 2011).
Hit rate of the full screen: of about 350,000 compounds, about 31,000 (8.9%) were called active. Inconclusive results (about 15%) are left out. Many of the other results were omitted from the sample, so actives are more common in it than they were. Unmarked numbers belong to inactive results. Calls follow the shape of the dose curve; as a rule, active = well fitted inhibition curve with a large enough effect; inconclusive = small, poorly fitted or top-dose-only effect; inactive = no such curve, though single readings can be large or run the other way.

These compounds were tested against Histone-lysine N-methyltransferase EHMT2 (Homo sapiens) (UniProt Q96KQ7) (assay: qHTS Assay for Inhibitors of Histone Lysine Methyltransferase G9a). Conditions: G9a H3K9 monomethylation, AlphaScreen, 2 h; series mostly up to 59 µM; activity, negative = inhibition: at the top concentration.
Sequence of Histone-lysine N-methyltransferase EHMT2 (Homo sapiens) (Q96KQ7 913-1193 limits assumed): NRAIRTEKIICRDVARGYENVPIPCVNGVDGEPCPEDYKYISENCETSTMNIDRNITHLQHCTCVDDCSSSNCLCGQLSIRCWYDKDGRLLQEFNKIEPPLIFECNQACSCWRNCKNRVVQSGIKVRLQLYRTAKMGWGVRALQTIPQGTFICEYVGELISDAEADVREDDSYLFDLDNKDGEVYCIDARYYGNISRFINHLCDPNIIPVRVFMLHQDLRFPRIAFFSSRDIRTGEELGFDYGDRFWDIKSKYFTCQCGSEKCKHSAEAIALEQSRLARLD
Summary of the method: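 Readings reflect AlphaScreen signal from monomethyl-H3K9 antibody detection. HMT at 20 nM; substrate b-H3K9 500 nM; cofactor SAM 20 uM; 2 h RT reaction; compounds tested as titrations in qHTS with 15 min preincubation.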
% is scaled to controls: 0 for no effect and ±100 for the full control effect; potency is read from the fitted curve at half-maximal effect.
Also: nearly all actives have a fitted effect of over 75% in size.

Compound	activity, negative = inhibition	Potency
CCCn1c2ccccc2c2cnn(CC(=O)NCCCOC(C)C)c(=O)c21	-12.1%	
O=C(CCN1C(=O)/C(=C/c2cccs2)SC1=S)NNC(=O)c1cccc(O)c1	20.4% [at 102 µM]	
O=C(NCC(c1ccco1)N1CCc2ccccc21)c1cccc(F)c1 (centres undefined)		50.1 µM (active)
CC(=O)NC(Cc1ccccc1)C(=O)NC1CCN(c2ncccc2[N+](=O)[O-])CC1 (centres undefined)	12.9% [at 102 µM]	
Cc1ccccc1-c1cc(C(=O)NCC2CC2)n(CC2CC(c3cccnc3)=NO2)n1 (centres undefined)	-3.05% [at 0.501 µM]	
Cc1c(Cl)cnc(NC(=O)COC(=O)c2ccc(S(=O)(=O)NCc3ccco3)cc2)c1Cl		44.7 µM (active)
Cn1c(SCC(=O)c2cccs2)nnc1-c1ccco1		50.1 µM (active)
O=S(=O)(NCCc1ccccn1)c1cc(Cl)cc(Cl)c1O	22.1% [at 2.33 µM]	
CCOc1ccc(CNC(=O)c2ccc3nc(CC)c(CC)nc3c2)cc1OC	-2.75%	
CCc1ccc(CNC(=O)c2ccc(CS(=O)c3ccc(Br)cc3)o2)cc1 (centres undefined)	-1.56%	
COc1ccc(C(=O)NCC2CCCCC2)cc1S(=O)(=O)N1CCCC1	-36.7% [at 12.7 µM]	
CCOc1ccccc1N1CCN(C(=O)c2ccc3[nH]c(C)c(C)c3c2)CC1		79.4 µM (active)
Cc1ccc(/C=N/NC(=O)c2sccc2OCc2ccc(F)cc2)cc1	-13.6%	
CCOc1ccccc1C(=O)NC1(C(F)(F)F)NC(=O)N(CCc2ccc(OC)c(OC)c2)C1=O (centres undefined)	-8.28%	
O=C(NCCc1ccccc1)c1ccc2c(c1)N(Cc1ccc(F)cc1)C(=O)c1ccccc1S2(=O)=O	-0.301%	
COCc1nnc(NC(=O)c2ccc3c(c2)OCO3)s1	-43.4% [at 102 µM]	
Cc1ccc(SCC(=O)Nc2ccc3oc(-c4ccccc4C)nc3c2)cc1	9.03%	
CCCCN1C(=O)C(C)=C(C)C1OCCc1ccc(OC)c(OC)c1 (centres undefined)	-12% [at 0.501 µM]	
CC(O)CNCCOc1cccc(Oc2ccccc2)c1 (centres undefined)		31.6 µM (active)
O=C(NCCc1c[nH]c2ccccc12)c1cccc(Br)c1	0.2% [at 2.33 µM]	
Cc1ccc(NC(=O)C(Cc2ccccc2)NS(=O)(=O)c2ccc3c(c2)oc(=O)n3C)cc1C (centres undefined)	11.1%	
Cc1nn(C)c2c1c(C(F)(F)F)cc(=O)n2C(C)C(=O)NCc1ccc(Cl)cc1 (centres undefined)	9.14%	
COc1ccccc1C1/C(=C(/O)c2ccc(C)cc2)C(=O)C(=O)N1Cc1ccco1 (centres undefined)	-8.27%	
CN(C)S(=O)(=O)c1cc(C(=O)Nc2ccn(C)n2)c(Cl)cc1Cl	19.1% [at 12.7 µM]	
O=C(CSc1nnc(-c2ccncc2)n1C1CCCCC1)Nc1ccccc1	-7.6% [at 102 µM]	

Compound	activity, negative = inhibition	Potency
COc1cccc(N2CCN(S(=O)(=O)c3cc(Br)cc4c3N(C(=O)C3CC3)CC4)CC2)c1		7.94 µM (active)
C[N+](C)(C)CCNC(=O)c1c(O)c2c([nH]c1=O)CCCC2		10 µM (active)
CC1(C)O[C@@H]2[C@H](O1)[C@@H](CO)O[C@H]2n1c(N2CCCCC2)nc2c(N)ncnc21	9.14% [at 0.501 µM]	
CCCC(=O)N1CCN(c2nnc(-c3ccc(C)cc3)c3ccccc23)CC1	-4.7% [at 102 µM]	
CC1CCC(N2CC(=O)N(CCC3=CCCCC3)C(c3ccc(F)cc3)C2=O)CC1 (centres undefined)	8.16%	
CCOc1ccc(NC(=O)CC2C(=O)N(c3cccc(OC)c3)C(=O)N2C2CCCCC2)cc1 (centres undefined)	-36.5%	
COc1cccc(CNCc2c(C(=O)O)n(Cc3ccc(C)cc3)c3cc(C)ccc23)c1OC	-34.2%	
O=C(NCc1ccccc1)c1cc(-c2cccc(Cl)c2)on1	-0.805%	
COc1ccc2cc(C(=O)O)n(CC(=O)c3ccccc3)c2c1	10.7% [at 102 µM]	
Cc1ccc(-c2csc(NC(=O)C3=COCCO3)n2)cc1C		56.2 µM (active)
CC(=O)Nc1cccc(C(=O)Nc2nc(C)cs2)c1	24.9% [at 102 µM]	
O=S1(=O)CC/C(=N\Nc2ccc(F)cc2)c2ccsc21		10 µM (active)
Cc1ccccc1N1CCN(S(=O)(=O)c2ccc3ccccc3c2)CC1	14.6% [at 0.501 µM]	
CCOC(=O)c1cc2c(=O)n3ccccc3nc2n(CC2CCCO2)c1=NC(=O)c1ccccc1Br (centres undefined)	7.77%	
Nn1c(SCC(=O)Nc2nccs2)nnc1-c1ccco1		28.2 µM (active)
Cc1ccc(C2CC2C(=O)NN)cc1 (centres undefined)	8.33% [at 102 µM]	
COC(=O)c1c(NC(=O)c2cc(=O)c3c(C)cc(C)cc3o2)sc2c1CCCC2	-3.65%	
Cc1ccc(C)c(NC(=O)C2CCCN(S(=O)(=O)c3cn(C)cn3)C2)c1 (centres undefined)	15.1%	
COc1cccc(-c2ccc3c(c2)S(=O)(=O)c2cccc(C(=O)O)c2C3=O)c1OC	-17.9% [at 0.501 µM]	
O=C(O)c1cc(S(=O)(=O)N(Cc2ccccc2)c2cccc(C(F)(F)F)c2)ccc1Cl	7.94% [at 102 µM]	
O=c1oc2ccccc2cc1-c1cn(-c2ccccc2)c(=S)[nH]1		1.41 µM (active)
O=C1C=C(c2cccc(Cl)c2)C[C@@H](c2ccc(F)cc2)C1	6.54% [at 0.501 µM]	
OCC[C@H]1C[C@@H](O)[C@H](O)[C@]2(OCCCc3ccccc32)O1	-3% [at 12.7 µM]	
CN(C)S(=O)(=O)N1CCN(c2ccc([N+](=O)[O-])cc2)CC1	-2.69% [at 102 µM]	
